Records with an inconclusive call do not appear. Where a call stands in place of a potency, no number is given. Active and inactive are the calls of the source. The call rests on the fitted dose curve; in most records, active means well fitted inhibition curve with a large enough effect; inconclusive means small, poorly fitted or top-dose-only effect; inactive means flat fitted curve, though single readings scatter. Where a SMILES comes first, the peptide text is derived from it. The star is where a group is joined. AFC = O=c1cc(C(F)(F)F)c2ccc(N*)cc2o1
molecular target: Calcium and integrin-binding protein 1 (Homo sapiens) (UniProt Q99828); assay: Primary qHTS for Identification of Calcium Integrin Binding Protein 1 (CIB1) Competitor (AID 1508620); settings: CIB1-GST / FITC-alphaIIb peptide fluorescence polarization; series mostly up to 114 µM;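 further: GST tagged CIB1 binding a fluorescein labelled alphaIIb integrin peptide tracer; top concentration of the series differs between compounds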
Sequence (Q99828 whole entry, looked up): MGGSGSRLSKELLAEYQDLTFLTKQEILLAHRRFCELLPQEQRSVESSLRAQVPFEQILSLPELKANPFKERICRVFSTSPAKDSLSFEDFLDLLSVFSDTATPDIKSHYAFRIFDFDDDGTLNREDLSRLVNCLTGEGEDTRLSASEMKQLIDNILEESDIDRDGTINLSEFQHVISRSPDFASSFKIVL
Outline: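 CIB1-GST (1 uM final) and compound incubated 15 min at room temperature before adding FITC-alphaIIb peptide tracer (100 nM final). Competition for binding read by fluorescence polarization (ex 480, em 540) after another 15 min at room temperature.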

Question: O=C1NC(=O)C(c2cn(-c3ccccc3)nc2-c2ccc(F)cc2)N1 (stereo not drawn) was tested. Which Potency did it give?
Answer: inactive

Question: C=C(F)c1sc(CNCCCNc2cc(=O)c3ccccc3[nH]2)c(C)c1Br was tested. Which Potency did it give?
Answer: inactive

Question: For C[C@@H]1C[C@@H](O)[C@@]23CO[C@@H](O)[C@@H]2CCC[C@@H]3[C@@]12C[C@@H](c1ccoc1)OC2=O, which Potency is on record?
Answer: inactive

Question: Which Potency does the source give for COc1ccc([C@@]2(O)c3c(ccc4c3OC(C)(CCC=C(C)C)C=C4)NC(=O)[C@@H]2OC)cc1 (stereo partly drawn) here?
Answer: inactive

Question: Which Potency does the source give for C[C@H](NC(c1cccc(C[P+](=O)O)c1)[C@H](C)O)c1ccc(Cl)c(Cl)c1 (stereo partly drawn) here?
Answer: inactive

Question: How did the Potency turn out when COc1cc(/C=C/C(=O)OC[C@H]2O[C@@](CO)(O[C@H]3O[C@H](CO)[C@@H](O)[C@H](O)[C@H]3O)[C@@H](OC(=O)/C=C/c3ccc(O)c(OC)c3)[C@@H]2O)ccc1O was run?
Answer: inactive

Question: CC(CO)C1CCC2(C)CC3C(CO)CC(O)C3C(C)(O)C/C=C/12 (stereo not drawn) was tested. Which Potency did it give?
Answer: inactive

Question: With CC1C(OC(=O)c2ccccc2)C(O)C2C(C(=O)O)=COC(OC3OC(CO)C(O)C(O)C3O)C12 (stereo not drawn) as the molecule, how does the Potency read?
Answer: inactive

Question: CC(C)O[C@@H]1O[C@H](CO)[C@@H](O)[C@H](O)[C@H]1O was tested. Which Potency did it give?
Answer: inactive

Question: For CC(C)C[C@H](CC(=O)NO)C(=O)N[C@H](C(=O)N[C@@H](C)C(=O)NCCN)C(C)(C)C, which Potency is on record?
Answer: inactive

Question: With Nc1ncnc2c([C@@H]3N[C@H](CO)[C@@H](O)[C@H]3O)c[nH]c12 as the molecule, how does the Potency read?
Answer: inactive

Question: Which Potency does the source give for C#CCN(Cc1cc2c(=O)[nH]c(C)nc2cc1Br)c1ccc(C(=O)NCc2cccnc2)cc1 here?
Answer: inactive

Question: Which Potency does the source give for CCc1cc(CN2CC(C(=O)O)C2)sc1-c1noc(-c2ccc(Oc3ccccc3)cc2)n1 here?
Answer: inactive

Question: CC(O)/C=C/C1OC(=O)CC1Nc1ccc(C(=O)O)cc1 (stereo not drawn) was tested. Which Potency did it give?
Answer: inactive

Question: With C=CC(C)(CC/C=C(\C)C(=O)OC)OC1OC(COC(=O)CC(C)(O)CC(=O)O)C(OC2OC(CO)C(O)C(O)C2O)C(O)C1O (stereo not drawn) as the molecule, how does the Potency read?
Answer: inactive

Question: C/C1=C\[C@H]2OC(=O)[C@@H](C)[C@@H]2CC/C(C(=O)O)=C/CC1 was tested. Which Potency did it give?
Answer: inactive

Question: Which Potency does the source give for C=C1C(OC(C)=O)CCC2(C)CC3(OC)OC(=O)C(C)=C3CC12 (stereo not drawn) here?
Answer: inactive

Question: For CC1(C)CCCC2(C)C(C(=O)O)=CCC12 (stereo not drawn), which Potency is on record?
Answer: inactive

Question: How did the Potency turn out when COc1cc(C2Oc3c(OC)cc(CCCO)cc3C2CO)ccc1O[C@H]1O[C@H](C)[C@@H](O)[C@H](O)[C@@H]1O (stereo partly drawn) was run?
Answer: inactive

Question: For O=C1NC(Cc2c[nH]c3ccccc23)C(=O)NC1Cc1cnc[nH]1 (stereo not drawn), which Potency is on record?
Answer: inactive

Question: For COC(=O)Cc1cc2c(c([N+](=O)[O-])c1)N(C(=O)CC[C@H](N)C(=O)O)CC2, which Potency is on record?
Answer: inactive

Question: With CC(=O)N[C@@H](Cc1c[nH]c2ccccc12)C(=O)N[C@@H](CCC(=O)O)C(=O)N[C@@H](Cc1cnc[nH]1)C(=O)N[C@@H](CC(=O)O)C(=O)Nc1ccc2c(C(F)(F)F)cc(=O)oc2c1 (Ac-WEHD-{AFC}) as the molecule, how does the Potency read?
Answer: inactive

Question: For CN[C@H](CC(C)C)C(=O)N[C@H]1C(=O)N[C@@H](CC(N)=O)C(=O)N[C@H]2C(=O)N[C@H]3C(=O)N[C@H](C(=O)N[C@H](C(=O)O)c4cc(O)cc(O)c4-c4cc3ccc4O)[C@H](O[C@H]3C[C@](C)(N)[C@@H](O)[C@H](C)O3)c3ccc(c(Cl)c3)Oc3cc2cc(c3O[C@@H]2O[C@H](CO)[C@@H](O)[C@H](O)[C@H]2O[C@H]2C[C@](C)(NCc3ccc(-c4ccc(Cl)cc4)cc3)[C@@H](O)[C@H](C)O2)Oc2ccc(cc2Cl)[C@H]1O, which Potency is on record?
Answer: inactive

Question: C[C@@H]1C[C@H]2O[C@@H]2/C=C\C=C\C(=O)Cc2c(Cl)c(O)cc(O)c2C(=O)O1 was tested. Which Potency did it give?
Answer: inactive

Question: With CC(C)C(N)C(=O)OCCOCn1cnc2c(=O)[nH]c(N)nc21 (stereo not drawn) as the molecule, how does the Potency read?
Answer: inactive

Question: With CCC1C(=O)OC23C=C[C@@H]4C(C(=O)O)=CO[C@H](O[C@@H]12)[C@@H]43 (stereo partly drawn) as the molecule, how does the Potency read?
Answer: inactive

Question: How did the Potency turn out when N#Cc1cc(F)cc(-c2nc(-c3ccccn3)no2)c1 was run?
Answer: inactive

Question: For O=C(Nc1ccn[nH]1)c1c(F)cccc1F, which Potency is on record?
Answer: inactive

Question: O=C(O)C1CN(Cc2ccc(-c3nc4cc(Cc5ccccc5F)ccc4s3)c(F)c2)C1 was tested. Which Potency did it give?
Answer: inactive

Question: NC(=O)c1cccc(-c2cc(OC(=O)NC3CCCCC3)ccc2O)c1 was tested. Which Potency did it give?
Answer: inactive

Question: For COc1ccc(CCO[C@@H]2CCCC[C@H]2N2CC[C@@H](O)C2)cc1OC, which Potency is on record?
Answer: inactive

Question: CC(=O)c1cc(C(=O)N[C@@H](C)Cn2ccc(-c3ccc(C#N)c(Cl)c3)n2)[nH]n1 was tested. Which Potency did it give?
Answer: inactive

Question: With CC(=O)CCC1=C(C)C(O[C@@H]2O[C@H](CO)[C@@H](O)[C@H](O)[C@H]2O)C(O)CC1(C)C (stereo partly drawn) as the molecule, how does the Potency read?
Answer: inactive

Question: How did the Potency turn out when C=C1C[C@]23C[C@H]1CC[C@H]2[C@@]12CC[C@H](O)[C@@](C)(C(=O)O1)[C@H]2[C@@H]3C(=O)O was run?
Answer: inactive

Question: How did the Potency turn out when C[C@@H]1N[C@H]2N(C1=O)c1ccccc1[C@@]2(O)C[C@@H]1C(=O)N[C@@H](C)c2nc3ccccc3c(=O)n21 was run?
Answer: inactive

Question: Which Potency does the source give for C=C[C@@]12COC(=O)C(=C)C1[C@@H](O)[C@H](C(=C)C(=O)OC)[C@@H](OC(=O)C(=C)CO)C2 (stereo partly drawn) here?
Answer: inactive

Question: Which Potency does the source give for CO[C@H]1O[C@@H]2O[C@]3(C)CC[C@H]4[C@H](C)CC[C@@H]([C@H]1C)[C@@]24OO3 here?
Answer: inactive

Question: With CCOC(=O)C(CCc1ccccc1)NC(C)C(=O)N1C(=O)N(C)CC1C(=O)O (stereo not drawn) as the molecule, how does the Potency read?
Answer: inactive
